Experimental findings from PubChem BioAssay AID588651 (The Scripps Research Institute Molecular Screening Center, 2011) are described below.

The source made the active and inactive calls. No stated cut-off is given here; in the data, active means inhibition above about 65%; inactive means the rest.

The assay concerns Fam108b. In words: Fam108b inhibitors and proteome off-target selectivity – biochemical, gel-based ABPP, recombinant soluble Fam108b, HTS hits, complex proteome, late-stage follow-up (AID 588651).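 Further: Fam108b spiked into mouse brain membrane proteome.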 Conditions: FP-rhodamine labeling in proteome, at 20 µM, hits give high values.
`CC1=CC(=O)c2c(O)ccc(O)c2C1=O`: the inhibition is 50% (inactive).

`O=C(NCC1CC1)c1ccc(Nc2nc3ccc(Br)cc3[nH]2)cc1`: the inhibition is 0% (inactive).

Take `Fc1ccc2nc(Nc3nc4cc5c(cc4s3)OCO5)sc2c1`: the inhibition is 0% (inactive).

For the compound `COc1cc(-c2nc(-c3ccc4c(c3)-c3ccccc3S4(=O)=O)c(-c3ccccc3)[nH]2)cc(OC)c1O`, the inhibition is 40% (inactive).

Consider `O=C1C(SCCO)=C(SCCO)C(=O)c2ccccc21`, for which the inhibition is 50% (inactive).

For the compound `Oc1ccc(C2Nc3cccc4cccc(c34)N2)c(O)c1`, the inhibition is 0% (inactive).

Turning to `Oc1ccccc1C1Nc2cccc3cccc(c23)N1`, the inhibition is 0% (inactive).

For the compound `COc1ccc2ccccc2c1C(O)c1nccn1C` (centres undefined), the inhibition is 0% (inactive).

`CCOC(=O)c1sc(NC(=O)Nc2ccc(Cl)cc2)cc1C`: the inhibition was 0% (inactive).

With `Cc1ccc(C)c(-n2c3nc(=O)[nH]c(=O)c-3cc3cc([N+](=O)[O-])ccc32)c1`, the inhibition was 0% (inactive).

Consider `COc1ccc(NC(=S)Nc2ccc3nsnc3c2)cc1`, for which the inhibition is 0% (inactive).

Take `Cc1[nH]c2c(C)cccc2c1CCNC(=O)c1ccc2c(c1[N+](=O)[O-])C(=O)c1ccccc1C2=O`: the inhibition is 40% (inactive).

With `COc1ccc(-c2csc3nc(-c4ccccc4F)oc(=O)c23)cc1`, the inhibition is 95% (active).

With `COc1ccc(/C=C/C(=O)OCC(=O)Nc2cccc(Oc3ccccc3)c2)c(OC)c1`, the inhibition was 30% (inactive).

As to `O=C1C(Cl)=C(N2CCC(C(=O)O)CC2)C(=O)c2ccccc21`, the inhibition was 0% (inactive).

Regarding `Oc1ccc(C=NNc2ccnc3cc(Cl)ccc23)cc1O`, the inhibition is 65% (active).

As to `COc1ccc(C=NNC(=O)c2ccc(O)cc2)cc1CN1CCCc2ccccc21`, the inhibition is 40% (inactive).

On to `CCCCCCCCCCCCCCCC[n+]1ccc(C=NO)cc1`, for which the inhibition is 0% (inactive).

Turning to `CCc1ccc(S(=O)(=O)/N=C2\C=C(Nc3cccc(C(=O)O)c3)C(=O)c3ccccc32)cc1`, the inhibition was 0% (inactive).

In the case of `O=c1oc(-c2ccccc2F)nc2scc(-c3ccccc3)c12`, the inhibition was 98% (active).

Consider `CN(C)S(=O)(=O)c1cccc(NC(=O)COC(=O)c2cc(-c3cccc(Br)c3)nc3ccccc23)c1`, for which the inhibition was 0% (inactive).

As to `Cc1ccccc1NC1=C/C(=N\S(=O)(=O)c2cccs2)c2ccccc2C1=O`, the inhibition was 0% (inactive).

In the case of `CC1CCN(S(=O)(=O)c2ccc(C(=O)Nc3ccccc3-c3nc4ccccc4[nH]3)cc2)CC1`, the inhibition was 0% (inactive).

Take `Cc1ccc2nc(CSc3nc(C)ccc3C#N)[nH]c2c1`: the inhibition is 50% (inactive).

Turning to `CCN(CC)c1ccc(C2Nc3cccc4cccc(c34)N2)c(O)c1`, the inhibition was 10% (inactive).

As to `Oc1nc(Nc2cccc(Cl)c2)sc1/C=C1\C=Nc2ccccc21`, the inhibition is 80% (active).

With `COc1cc2cc(C(=O)NN=Cc3ccccc3Cl)[nH]c2cc1OC`, the inhibition was 10% (inactive).

For the compound `Oc1c(Cl)cc(Cl)c(Cl)c1Cc1c(O)c(Cl)cc(Cl)c1Cl`, the inhibition was 0% (inactive).

As to `Cc1nc2scc(-c3ccccc3)c2c(=O)o1`, the inhibition is 80% (active).

As to `Nc1c(S(=O)(=O)c2cccc(Cl)c2)c2nc3ccccc3nc2n1N=Cc1ccc(O)c(O)c1`, the inhibition is 75% (active).

For `Oc1ccc(C=NNc2ccnc3cc(Cl)ccc23)c(O)c1O`, the inhibition was 20% (inactive).

Regarding `COc1cccc(-n2c(SCc3cc(=O)oc4cc(O)c(O)cc34)nc3ccccc3c2=O)c1`, the inhibition was 10% (inactive).

Regarding `Cc1ccc(-c2csc3nc(C(C)C)oc(=O)c23)c(C)c1`, the inhibition was 90% (active).

For `Oc1oc(-c2ccccc2Br)nc1C=Nc1ccccn1`, the inhibition is 90% (active).

For orientation: inhibition means the relative decrease from the control value, in per cent.
